The campaign covered roughly 330,000 compounds. About 2,800 (0.85%) were called active.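 The calls were made as follows: active = mean inhibition across replicates of 60% or more, whatever share of single replicates reaches that level; inconclusive = some that reach 60%, reason not given; inactive = mean inhibition across replicates below 60%.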 The full list was thinned out, with actives kept by preference.

A short description of this assay: inhibitors of MITF-dependent TRPM1 promoter reporter, primary screen, cell-based, SK-MEL-5, single point, luciferase (AID 488899). The following applies: SK-MEL-5 TRPM1 promoter luciferase, 24 h; at 12.5 µM; active compounds read high.
What is called inhibition is the relative decrease from the control value, in per cent. For `COc1ccccc1NC(=O)CCC(=O)N1CC(C)Oc2ccc(C)cc21` (stereo not drawn), the inhibition was -0.622% (inactive).

`CSc1ncc(Sc2ccccc2)c(C(=O)O)n1`: the inhibition is 5.79% (inactive).

In the case of `CCOCCCn1c(NN)nc2ccccc2c1=O`, the inhibition was 10.3% (inactive).

Regarding `O=C(CCl)Nc1cccc(CP(=O)(c2ccccc2)c2ccccc2)c1`, the inhibition was 5.96% (inactive).

Turning to `CCCOc1cccc(C(=O)Nc2nnn(CCC)n2)c1`, the inhibition is -31.2% (inactive).

With `COc1ccccc1OCCNc1cc(N2CCOCC2)ccc1[N+](=O)[O-]`, the inhibition is -28% (inactive).

As to `COc1ccc(CS(=O)/C(Cl)=C(/Cl)C(=O)Nc2ccc(OC)nc2)cc1` (stereo not drawn), the inhibition was 99.4% (active).

In the case of `CN(C)S(=O)(=O)Oc1ccccc1C(=O)Nc1ccccc1Cl`, the inhibition is -7.26% (inactive).

For the molecule `O=C(C[C@H]1C[C@H](C(=O)N2CCOCC2)[C@@]2(CCC3CCCC3)c3[nH]c4ccc(Cl)cc4c3CCN2C1=O)NCc1ccco1`, the inhibition is 21.2% (inactive).

Regarding `O=[N+]([O-])/C=C/c1ccc2c(ccn2Cc2ccccc2)c1`, the inhibition is 69.6% (active).

`COCCSc1nnc(NC(=O)CCS(=O)(=O)Cc2ccccc2)s1`: the inhibition was -6.5% (inactive).

As for `CCN(CC)S(=O)(=O)c1cc(C(=O)Nc2cc(S(=O)(=O)N3CCOCC3)ccc2N2CCCC2)ccc1F`, the inhibition is 6.91% (inactive).

Take `COc1ccc(C(=O)NC(Cc2ccc(OC(=O)c3ccc(OC)cc3)cc2)C(=O)O)cc1` (stereo not drawn): the inhibition was 3.82% (inactive).

Regarding `CC(C)c1cc(C(=O)N/N=C/C(Br)=C/c2ccccc2)n[nH]1`, the inhibition was 11.7% (inactive).

Regarding `CCN(CC)CCNS(=O)(=O)c1ccc(/C=C/C(=O)O)cc1`, the inhibition was 14.7% (inactive).

As to `O=C(NN=Cc1ccc([N+](=O)[O-])cc1)C1CC1`, the inhibition is -20.4% (inactive).

Regarding `CC(=O)Nc1ccc(NC(=O)C(C)OC(=O)c2ccccc2C(=O)c2ccc(Cl)c([N+](=O)[O-])c2)cc1` (stereo not drawn), the inhibition is 75.9% (active).

For `CC(C)C(C(=O)NC1CCCCC1)N(CC1CCCO1)C(=O)CNS(=O)(=O)c1ccc(F)cc1` (stereo not drawn), the inhibition was 10.3% (inactive).

Regarding `CNC[C@H](CC1CCCCC1)NC[C@H](NCCC1CCCC1)[C@H](C)O`, the inhibition was 78.2% (active).

As for `CC(=O)N1CC[n+]2c(-c3ccc([N+](=O)[O-])cc3)csc21`, the inhibition is -4.65% (inactive).

With `COc1cc(CCC(=O)N2CCN(c3ccccc3Cl)CC2)cc(OC)c1OC`, the inhibition is 7.49% (inactive).

As to `CCOC(=O)c1c(C)[nH]c2c1-c1ccccc1C(=O)C2=O`, the inhibition was 106% (active).

For the molecule `CC(=O)N1CCc2ccc(N)cc21`, the inhibition is 6.31% (inactive).

Take `CN1CCN(CCCNC(=O)c2ccc(/C=C3\Oc4ccccc4N(Cc4ccc(Cl)cc4)C3=O)cc2)CC1`: the inhibition is 96.1% (active).

In the case of `CC1(C)C2CCC1(C)C(OC(=O)c1ccc(O)cc1)C2` (stereo not drawn), the inhibition was -0.433% (inactive).

On to `O=C(O)CN1c2cccc3cccc(c23)S1(=O)=O`, for which the inhibition is 13.3% (inactive).

Consider `Cc1nnc(N/N=C/c2ccccn2)[nH]c1=O`, for which the inhibition was 79.6% (active).

Consider `CCOc1ccc(NC(=O)CCC(=O)NNC(=O)NC2CCCCC2)cc1`, for which the inhibition is -2.59% (inactive).

On to `C[C@@H](NC(=O)c1nc[nH]c1C(=O)N1CCN(C(=O)OC(C)(C)C)CC1)c1ccccc1`, for which the inhibition is -1.66% (inactive).

Consider `COc1cc(C(=O)N2CCN(C3CCC(C)CC3)CC2)cc(OC)c1OC` (stereo not drawn), for which the inhibition is -0.962% (inactive).

For the molecule `COc1cc(OC)cc(C(=O)N[C@H](C(=O)NNC(=O)c2ccc(Br)cc2)C(C)C)c1`, the inhibition was 13.3% (inactive).

On to `COc1ccc(NC(=O)/C(Cl)=C(/Cl)S(=O)Cc2ccc(C)cc2)cn1` (stereo not drawn), for which the inhibition was 113% (active).

Take `CC(C)c1cc(N=O)cc(C(C)C)c1O`: the inhibition was -4.28% (inactive).

Turning to `COc1ccccc1NC(=O)N(O)C1(C#N)CCCCC1`, the inhibition was -7.2% (inactive).

As to `CCCC(O)(c1ccccc1)C(c1ccccc1)c1ccccn1` (stereo not drawn), the inhibition is 4.1% (inactive).

Consider `O=C(CCCCCCCC(=O)N1CCCCC1)N1CCCCC1`, for which the inhibition is 0.359% (inactive).

As for `Cc1ccc(CN2CC(C(=O)N3CCN(S(=O)(=O)c4ccccc4)CC3)CC2=O)cc1` (stereo not drawn), the inhibition was -1.06% (inactive).

As for `CC1C(C)N(C(=O)CCl)c2ccccc2N1C(=O)CCl` (stereo not drawn), the inhibition is 91.3% (active).

As to `Cc1ccc(CNC(=O)c2ccc(CS(=O)Cc3cccc(Cl)c3)o2)cc1` (stereo not drawn), the inhibition is 2.54% (inactive).

Turning to `O=C(NN=Cc1ccccc1O)NN=Cc1ccccc1O`, the inhibition was 22.9% (inactive).

As for `O=S(=O)(NCc1ccccc1Cl)c1cnc[nH]1`, the inhibition was 9.3% (inactive).

Consider `COc1ccc(CN2CCNC(=O)C2CC(=O)NCc2cn[nH]c2-c2ccccc2)c(F)c1` (stereo not drawn), for which the inhibition was -6.25% (inactive).

In the case of `CN(C)CCNC(=O)Nc1cccc(Cl)c1Cl`, the inhibition is 5.71% (inactive).

`COc1ccc(CNC(=O)C[C@H]2C[C@H](C(=O)N3CCOCC3)[C@@]3(CCC4CCCC4)c4[nH]c5ccc(Cl)cc5c4CCN3C2=O)cc1OC`: the inhibition was 72.7% (active).

Consider `COc1ccc(Cc2nnc(N/N=C/c3ccccc3O)[nH]c2=O)cc1OC`, for which the inhibition is 64% (active).

Turning to `N/C(=N\S(=O)(=O)c1ccc(Cl)cc1)N1CCOCC1`, the inhibition is 1.47% (inactive).

For `CC(C)CN1CC(C)C(=O)N(c2ccccc2)C1=S` (stereo not drawn), the inhibition is -5.49% (inactive).

In the case of `CN(C)c1ccc(CSc2ccccc2)cc1`, the inhibition is -111% (inactive).

On to `CCCCOc1ccc(C(=O)NN2CCN(C)CC2)cc1`, for which the inhibition is -7.2% (inactive).

Regarding `FC(F)(F)c1cccc(Cc2noc(CN3CCC(N4CCCCC4)CC3)n2)c1`, the inhibition was 1.26% (inactive).

With `CCN(CC)C(=O)CN(c1cccc([N+](=O)[O-])c1)S(=O)(=O)c1ccccc1`, the inhibition is -4.33% (inactive).

On to `Cc1cc(=O)oc2cc(OCC(=O)N3CCN(c4ccc(F)cc4)CC3)c(Cl)cc12`, for which the inhibition was -0.292% (inactive).

As to `CC[C@]1(O)CC2CN(CCc3c([nH]c4ccccc34)[C@@](C(=O)OC)(c3cc4c(cc3OC)N(C=O)[C@H]3[C@@](O)(C(=O)OC)[C@H](OC(C)=O)[C@]5(CC)C=CCN6CC[C@]43[C@@H]65)C2)C1` (stereo partly drawn), the inhibition was 45.8% (inactive).

With `O=S1(=O)CCC(NC(=S)SCc2ccccc2Br)C1` (stereo not drawn), the inhibition was 75.3% (active).

As to `COc1ccc(/C=C2\SC(=S)N(CCCC(=O)NC3CCCC3)C2=O)cc1OC`, the inhibition is 37.5% (inactive).

Consider `COc1ccc(CCN2C(=O)CC(N3CCC(C(N)=O)CC3)C2=O)cc1OC` (stereo not drawn), for which the inhibition is 18.7% (inactive).

Turning to `CN(C(=O)CSc1nncc2ccccc12)C1CCCCC1`, the inhibition was -4.81% (inactive).

Consider `Cc1nn(Cc2ccc(Cl)cc2)c(Cl)c1/C=N/NC(=O)c1cccnc1`, for which the inhibition was 18.6% (inactive).

`CCCCNC(=O)C(C)N(CCN(C)C)C(=O)CCCCCN1C(=O)NC(c2ccc(Cl)cc2)C(C(=O)OCc2ccccc2)=C1C` (stereo not drawn): the inhibition is 94.5% (active).

As for `COc1cc(OC)cc(-c2c(-c3cccs3)c3cc(-c4ccc(OC)cc4F)ccc3n2C)c1`, the inhibition is 13.6% (inactive).

As to `Cc1ccc(-n2nc(N)c3c(=O)oc(N(C)C)nc32)cc1`, the inhibition is -8.9% (inactive).

Regarding `Cn1c(=O)c2c(n(Cc3ccccc3)c1=O)NC(=O)C2CC(=O)N1CCc2ccccc2C1` (stereo not drawn), the inhibition is -5.67% (inactive).

In the case of `CCCN(CCC)S(=O)(=O)c1ccc(C(=O)NNC(=O)c2cc(OC)c(OC)c(OC)c2)cc1`, the inhibition was 4.09% (inactive).

In the case of `CCC1=C(OC(=O)N(CC)CC)N2C(=O)OC(=NCCc3c[nH]c4ccccc34)[C@]2(C)[C@H]2C1=CC[C@H]1C(=O)N(CC)C(=O)[C@H]12`, the inhibition is 1.76% (inactive).

On to `COc1ccc(C(=O)OCC(=O)c2cc(C)n(CC3CCCO3)c2C)cc1[N+](=O)[O-]` (stereo not drawn), for which the inhibition was -13.5% (inactive).

As to `COC(=O)C1CC2=C(CC(C)(C)CC2=O)N(c2ccccc2)C1=O` (stereo not drawn), the inhibition was -6.85% (inactive).

On to `O=C1/C(=C\c2ccc([N+](=O)[O-])cc2)CS(=O)(=O)C/C1=C/c1ccc([N+](=O)[O-])cc1`, for which the inhibition was 106% (active).

`CC1C(=O)N(Cc2ccccc2)c2ccccc2N1C(=O)c1ccccc1` (stereo not drawn): the inhibition was 8.87% (inactive).

As for `O=C1NCC(c2ccccc2)(c2ccccc2)C(=O)N1`, the inhibition was -7.87% (inactive).

As to `CCOC(=O)c1c(S(=O)(=O)NCC(=O)Nc2ccc(C)cc2)c(C)n(C)c1C`, the inhibition is 7.89% (inactive).

On to `O=C(N/N=C/c1ccccn1)C12CC3CC(CC(C3)C1)C2`, for which the inhibition is 0.297% (inactive).

In the case of `NS(=O)(=O)c1ccccc1NC(=O)c1c(O)c2ccccc2[nH]c1=O`, the inhibition is -57.1% (inactive).

On to `CCOC(=O)/C(=C\c1ccc([N+](=O)[O-])cc1)C(=O)c1cc(C(C)=O)c(Nc2ccccc2)s1`, for which the inhibition is 100% (active).

In the case of `COc1ccc(CNC(=O)CN2C(=O)c3ccccc3S2(=O)=O)cc1`, the inhibition was 13.6% (inactive).

As to `CC(=O)Nc1ccccc1Sc1ccc2c3c(cccc13)C(=O)N(c1ccc(C)cc1)C2=O`, the inhibition was 65.2% (active).

As for `COc1ccc(C(C[N+](=O)[O-])n2nc(C)cc2C)cc1` (stereo not drawn), the inhibition is 27.2% (inactive).

On to `CCCOc1ccc(C(=O)C(CCC(CNCC)C(=O)c2ccc(OCCC)cc2)CNCC)cc1` (stereo not drawn), for which the inhibition is 102% (active).

In the case of `CCOC(=O)c1c(NC(=O)CN2C(=O)NC3(CCC(C)CC3)C2=O)sc(C)c1CC` (stereo not drawn), the inhibition was 0.199% (inactive).

Take `c1ccc(-c2ccc(OCCN3CCOCC3)cc2)cc1`: the inhibition is -61.1% (inactive).

In the case of `CCOC(=O)c1c(C)nc(-c2ccccc2)nc1NC(=O)C(C)C`, the inhibition was -26.2% (inactive).

For `Cc1ccc(OCC(=O)Nc2ccc3oc(=O)ccc3c2)cc1C`, the inhibition is -15.4% (inactive).

Regarding `COCC(=O)N(C)[C@H]1C[C@H]2c3cc(Oc4ccccc4C)ccc3CCN2C(=O)[C@H]1[C@H](C)O`, the inhibition is -16.5% (inactive).

For the molecule `Cc1cc2oc3ccc(NCCC4CCCN4C)cc3c(=O)c2cc1C` (stereo not drawn), the inhibition was 82.2% (active).

Turning to `CC(C)(C)OC(=O)C[C@@H]1C/C=C\C[C@@H](CC(=O)N[C@H](CO)Cc2ccccc2)C(=O)NC[C@@H](c2ccccc2)OC1=O`, the inhibition was 1.12% (inactive).

With `CC(=O)c1cccc(NC(=O)C2CCN(C(=O)c3ccccc3Cl)CC2)c1`, the inhibition was 28.4% (inactive).

`CCN(CC)S(=O)(=O)c1ccc(N2CCCC2)c(NC(=O)c2ccc([N+](=O)[O-])o2)c1`: the inhibition is 88.5% (active).

With `CCN(CC)CCn1c2ccc(Cl)cc2c2nc(C)sc21`, the inhibition is 6.02% (inactive).

On to `CCOc1cc(N2CCOCC2)c(OCC)cc1NC(=O)COc1cccc2cccnc12`, for which the inhibition was 83.8% (active).

Turning to `CCOc1ccc(N/C=C/C(=O)c2cc(OC)c(OC)c(OC)c2)cc1`, the inhibition is 4.18% (inactive).

Turning to `CC(=O)NCCNC(=O)c1cc(-c2cccc3ccccc23)nc2ccccc12`, the inhibition is 9.13% (inactive).

Take `CC(=O)N(CC(O)CO)c1c(I)c(C(=O)NCC(O)CO)c(I)c(C(=O)NCC(O)CO)c1I` (stereo not drawn): the inhibition was -3.11% (inactive).

As for `CCCCOc1ccc(C(=O)N/C(=C/C=C/c2ccccc2)C(=O)N2CCOCC2)cc1`, the inhibition is 0.224% (inactive).

As for `COc1ccc(NC(=O)N2CCCC2C(=O)NCc2ccccc2Cl)cc1` (stereo not drawn), the inhibition is 11.5% (inactive).

Values taken from PubChem BioAssay AID488899 (Broad Institute, 2010).
